Results as given in PubChem BioAssay AID743187 (National Center for Advancing Translational Sciences (NCATS), 2013).
This is one part of the list. Results filed as inconclusive are left out. Unmarked numbers belong to inactive results. Calls of active or inactive are those of the source. Calls come from the whole dose curve; as a rule, active = well fitted inhibition curve with a large enough effect; inconclusive = small, poorly fitted or top-dose-only effect; inactive = no such curve, though single readings can be large or run the other way.

Each compound was assayed against Peroxisomal multifunctional enzyme type 2 (Homo sapiens) (UniProt P51659) (assay: Extended Characterization of HPGD Inhibitors: Counterscreen Against HSD17b4). Conditions: purified HSD17B4, estradiol/NAD+, NADH fluorescence; series mostly up to 57.1 µM; activity change, negative = inhibition: at the top concentration.
Peroxisomal multifunctional enzyme type 2 (Homo sapiens), sequence (P51659 whole entry, looked up): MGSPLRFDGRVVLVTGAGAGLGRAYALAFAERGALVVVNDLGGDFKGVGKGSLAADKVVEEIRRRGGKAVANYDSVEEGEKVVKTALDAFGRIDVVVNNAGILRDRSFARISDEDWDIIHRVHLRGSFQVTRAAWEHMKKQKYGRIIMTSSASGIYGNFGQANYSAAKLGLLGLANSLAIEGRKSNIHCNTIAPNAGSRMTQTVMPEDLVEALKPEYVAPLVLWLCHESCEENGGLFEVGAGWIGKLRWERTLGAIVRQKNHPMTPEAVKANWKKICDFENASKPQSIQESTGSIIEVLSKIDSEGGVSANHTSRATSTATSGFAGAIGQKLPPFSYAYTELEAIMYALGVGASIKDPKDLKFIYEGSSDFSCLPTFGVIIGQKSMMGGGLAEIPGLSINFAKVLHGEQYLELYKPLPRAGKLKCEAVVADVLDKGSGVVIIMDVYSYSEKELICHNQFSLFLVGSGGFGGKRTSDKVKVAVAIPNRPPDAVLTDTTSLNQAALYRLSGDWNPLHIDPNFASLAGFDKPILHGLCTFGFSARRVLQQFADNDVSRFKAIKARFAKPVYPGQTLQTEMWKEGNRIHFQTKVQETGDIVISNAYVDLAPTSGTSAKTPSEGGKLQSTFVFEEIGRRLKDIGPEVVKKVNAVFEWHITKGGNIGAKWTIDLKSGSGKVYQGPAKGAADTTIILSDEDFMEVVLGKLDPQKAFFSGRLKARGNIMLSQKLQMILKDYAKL
Source text: The central role of HPGD is to inactivate prostaglandins such as prostaglandin E2 (PGE2) or prostaglandin D2 (PGD2). These prostaglandins are involved in a number of processes, including inflammation, differentiation, and cellular signaling, which makes HPGD an important target for pharmacological intervention. The […] enzyme 17b-hydroxysteroid dehydrogenase […] (HSD17b4 catalyzes the NAD+-dependent oxidation of a variety of substrates including acyl-CoAs, androgens and neurosteroids, as well as bile acids. HSD17b4 activity was screened by utilizing an electron donor (estradiol) and NAD+ as an electron acceptor/cofactor. An increase in the fluorescence intensity due to conversion of NAD+ to NADH was used to measure the enzyme activity.. NIH Chemical Genomics Center [NCGC] NIH Molecular Libraries Probe Centers Network [MLPCN] MLPCN Grant: MH084681 Assay Submitter (PI): Structural Genomics Consortium
3 uL of enzyme (final concentration 100 nM) or buffer were dispensed into a 1,536-well solid-bottom black plate (Greiner Bio One, Monroe, NC) followed by pin-tool transfer (23 nL) of compound (final concentration range 324 pM to 57.2 uM) and control (CID-24867619, final concentration range 5.23 nM to 11.4 uM). Samples were incubated (RT, protected from light) for 15 minutes followed by a 1 uL substrate addition of NAD+ and Estradiol (final concentrations of 1 mM and 50 uM, respectively, in 15% DMSO). Plates were centrifuged at 1,000 rpm for 15 seconds, then read immediately on a ViewLux High-throughput CCD imager (Perkin-Elmer) equipped with standard UV fluorescence optics (340 nm excitation, 450 nm emission), incubated for 1 hour (RT, protected from light) followed by a second read. Data were normalized ([…]) against no-enzyme (positive) and enzyme-containing (neutral) wells.

In order of rising “activity change, negative = inhibition” value:
1. Cc1cc(C)nc(NC(=S)N2CCN(c3cccc(C#N)c3)CC2)c1  -28.4%
2. FC(F)(F)c1cccc(N2CCN(C(=S)Nc3ccncc3)CC2)c1  -27.4%
3. COc1cccc(NC(=S)N2CCN(c3ccc(Cl)cc3Cl)CC2)n1  -23.8%
4. COc1ccnc(NC(=S)N2CCN(c3ncc(C(F)(F)F)cc3Cl)CC2)c1  -22.7%
5. COc1cccc(NC(=S)N2CCN(c3ccccc3C(F)(F)F)CC2)n1  -11.1%
6. Cc1cc(-c2nnc3n2CCCCC3)c(C)n1-c1cccc(Cl)c1  -8.23%
7. Cc1cc(C)nc(NC(=S)N2CCN(c3ccc4nonc4c3)CC2)c1  0.76%

With Cc1cc(C)nc(NC(=S)N2CCN(c3ccc(Cl)cc3C(F)(F)F)CC2)c1 the Potency was 24.1 µM (active).
